Several values for one entry are separate records, joined by “and”; a condition that tells them apart may be missing. Equal entries are not always repeated. Records with an inconclusive call do not appear. Activity calls are given as the source filed them. The calls were made as follows: active = hit-call score of the fitted dose curve at least 0.9, where 1 is the maximum; inconclusive = response in the unintended direction; inactive = score below 0.9.
How the values were obtained:
[1] = biological target: human Thromboxane A2 Receptor (TXA2), TBXA2R (gene 6915) (UniProt P21731); experiment: NVS_GPCR_hTXA2: NovaScreen (NVS) G Protein-Coupled Receptor Assay for human Thromboxane A2 Receptor (TXA2) (AID 2283282);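 also: actives reduce bound radioligand signal relative to DMSO baseline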
Outline: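 Human platelet membranes tested for radioligand displacement by filtration and scintillation counting 1 h post-dose. Screened in duplicate at 25 uM; activity fitted as signal loss relative to DMSO.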

[2] = biological target: human Orphanin, Opioid Related Nociceptin Receptor 1 (ORL1), OPRL1 (gene 4987) (UniProt P41146); experiment: NVS_GPCR_hORL1: NovaScreen (NVS) G Protein-Coupled Receptor Assay for human Orphanin, Opioid Related Nociceptin Receptor 1 (ORL1) (AID 2283283)
Outline: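 Filter-based radioligand displacement with receptor extracted from HEK293 cells, read 1 hour after dosing by scintillation counting. Duplicate single-point screen at 25 uM; qualifying chemicals then run in concentration-response to 50 uM, analysed relative to DMSO.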

[3] = biological target: mouse Cholecystokinin, CCK1 Receptor (CCKA), Cckar (gene 12425) (UniProt O08786); experiment: NVS_GPCR_mCCKAPeripheral: NovaScreen (NVS) G Protein-Coupled Receptor Assay for mouse Cholecystokinin, CCK1 Receptor (CCKA) (AID 2283285)
Outline: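 Radioligand competitive displacement on mouse pancreatic membranes, 2 h incubation; filter-based scintillation counting, loss of signal versus DMSO. Single-concentration screen at 25 uM in duplicate, actives retested in concentration-response up to 50 uM.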

[4] = system: 5-hydroxytryptamine receptor 2C (pig); experiment: NVS_GPCR_p5HT2C: NovaScreen (NVS) G Protein-Coupled Receptor Assay for pig Serotonin, 5-Hydroxytryptamine Receptor 2C (5HT2C) (AID 2283288)
Outline: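 Pig choroid plexus membranes; radioligand competitive binding, filter-based scintillation counting, read 1 h after dosing. Primary screen in duplicate at 25 uM; actives then run as concentration series; loss of signal versus DMSO baseline.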

[5] = biological target: rat Adrenergic, Alpha 1, Non-selective Receptor (Adra1), Adra1a (gene 29412) (UniProt P43140); experiment: NVS_GPCR_rAdra1_NonSelective: NovaScreen (NVS) G Protein-Coupled Receptor Assay for rat Adrenergic, Alpha 1, Non-selective Receptor (Adra1) (AID 2283289)
Outline: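 Rat forebrain membranes; radioligand displacement read by filter-based scintillation counting 1 h after dosing. Primary screen in duplicate at 25 uM; hits (e.g. ≥30% inhibition) rerun as concentration–response to 50 uM max. Fitted versus DMSO.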

[6] = biological target: human Opioid Receptor Mu (Opiate Mu), OPRM1 (gene 4988) (UniProt P35372); experiment: NVS_GPCR_hOpiate_mu: NovaScreen (NVS) G Protein-Coupled Receptor Assay for human Opioid Receptor Mu (Opiate Mu) (AID 2283290);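 also: hits lower bound tracer signal versus DMSO meaning displacement of the ligand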
Outline: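 Cell-free radioligand binding to membranes from CHO cells expressing the receptor; bound tracer measured by filter-based scintillation counting 2.5 hours after dosing. Loss of signal versus DMSO baseline reflects displacement; primary screen at 25 uM in duplicate, actives followed up in concentration series.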

[7] = biological target: mouse Cholecystokinin, CCK2 Receptor (CCKB), Cckbr (gene 12426) (UniProt P56481); experiment: NVS_GPCR_mCKKBCentral: NovaScreen (NVS) G Protein-Coupled Receptor Assay for mouse Cholecystokinin, CCK2 Receptor (CCKB) (AID 2283293)
Outline: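 Radioligand displacement binding on mouse forebrain membranes, 2 h exposure, filter-based scintillation counting. Primary screen in duplicate at 25 uM; actives (e.g. ≥30% inhibition) retested in concentration-response up to 50 uM; loss of binding signal relative to DMSO.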

[8] = biological target: guinea pig Serotonin, 5-Hydroxytryptamine Receptor 4 (5HT4), HTR4 (gene 100135548) (UniProt O70528); experiment: NVS_GPCR_g5HT4: NovaScreen (NVS) G Protein-Coupled Receptor Assay for guinea pig Serotonin, 5-Hydroxytryptamine Receptor 4 (5HT4) (AID 2283294)
Outline: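 Guinea pig striatal membranes; radioligand competitive displacement, filtration and scintillation counting after 1 h. Primary screen in duplicate at 25 uM; actives then tested in concentration series; loss of binding signal fitted relative to DMSO.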

[9] = biological target: rat Adrenergic Receptor, Alpha 2 (Adra2), Non-selective Binding, Adra2a (gene 25083) (UniProt P22909); experiment: NVS_GPCR_rAdra2_NonSelective: NovaScreen (NVS) G Protein-Coupled Receptor Assay for rat Adrenergic Receptor, Alpha 2 (Adra2), Non-selective Binding (AID 2283299)
Outline: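 Rat cortical membranes, radioligand competitive displacement read by filter-based scintillation counting 1.25 hours after dosing. Primary screen in duplicate at 25 uM; actives followed up in concentration series.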

[10] = biological target: rat Gamma-Aminobutyric Acid Type B Receptor (GABBR), Gabbr1 (gene 81657) (UniProt Q9Z0U4); experiment: NVS_GPCR_rGABBR: NovaScreen (NVS) G Protein-Coupled Receptor Assay for rat Gamma-Aminobutyric Acid Type B Receptor (GABBR) (AID 2283301)
Outline: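 Radioligand displacement on rat cortical membranes, 1 h, filter-based scintillation counting. Primary screen at 25 uM in duplicate; compounds passing threshold re-tested in concentration-response up to 50 uM; loss of binding fitted against DMSO.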

[11] = biological target: human Vasopressin 1A Receptor (V1A), AVPR1A (gene 552) (UniProt P37288); experiment: NVS_GPCR_hV1A: NovaScreen (NVS) G Protein-Coupled Receptor Assay for human Vasopressin 1A Receptor (V1A) (AID 2283284)
Outline: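 Cell-free radioligand displacement on human platelet preparations, 1.5 h incubation, filter-based scintillation counting. Chemicals first tested in duplicate at 25 uM; actives then run in concentration-response up to 50 uM, loss of signal fitted against DMSO.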

[12] = biological target: rat Serotonin, 5-Hydroxytryptamine Receptor (5HT), Non-Selective Binding, Htr1a (gene 24473) (UniProt P19327); experiment: NVS_GPCR_r5HT_NonSelective: NovaScreen (NVS) G Protein-Coupled Receptor Assay for rat Serotonin, 5-Hydroxytryptamine Receptor (5HT), Non-Selective Binding (AID 2283295)
Outline: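 Radioligand displacement on rat cortical membranes, 1 h incubation, filter-based scintillation counting. Primary duplicates at 25 uM, actives retested in concentration series; loss of signal fitted against DMSO as baseline.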

[13] = system: rat Adrenergic, Alpha 1B Receptor (Adra1B), gene 24173; experiment: NVS_GPCR_rAdra1B: NovaScreen (NVS) G Protein-Coupled Receptor Assay for rat Adrenergic, Alpha 1B Receptor (Adra1B) (AID 2283297)
Outline: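 Rat liver membranes, radioligand displacement with filter-based scintillation detection, 1 h incubation. Primary screen in duplicate at 25 uM; actives retested in concentration series; activity relative to DMSO.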

[14] = biological target: rat Histamine Receptor (H3), Hrh3 (gene 85268) (UniProt Q9QYN8); experiment: NVS_GPCR_rH3: NovaScreen (NVS) G Protein-Coupled Receptor Assay for rat Histamine Receptor (H3) (AID 2283303)
Outline: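 Rat forebrain membranes incubated 1 h with compound; radioligand displacement measured by filter-based scintillation counting. Single-concentration duplicates at 25 µM, then concentration-response up to 50 µM, relative to DMSO.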

Adra2b (gene 24174) = Adra2b (gene 24174) (UniProt P19328); experiment: NVS_GPCR_rmAdra2B: NovaScreen (NVS) G Protein-Coupled Receptor Assay for hybird cells Adrenergic, Alpha 2B Receptor (Adra2B) (AID 2283306)
Outline: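 Radioligand filter-binding assay on membrane proteins from neuroglioma/blastoma hybrid cells (rodent), 1 h after dosing; scintillation counting, loss of signal vs DMSO. Primary screen in duplicate at 25 uM, actives then run in concentration series.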

[15] = biological target: rat Serotonin, 5-Hydroxytryptamine Receptor 1 (5HT1), Non-Selective Binding, Htr1a (gene 24473) (UniProt P19327); experiment: NVS_GPCR_r5HT1_NonSelective: NovaScreen (NVS) G Protein-Coupled Receptor Assay for rat Serotonin, 5-Hydroxytryptamine Receptor 1 (5HT1), Non-Selective Binding (AID 2283286)
Outline: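 Rat cortical membranes, radioligand displacement, 1 h incubation, read by filter scintillation. Primary screen in duplicate at 25 uM. Hits (e.g. ≥30% inhibition) went to concentration-response up to 50 uM, fitted as loss of binding versus DMSO.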

[16] = biological target: guinea pig Bradykinin Receptor B2 (BK2), BDKRB2 (gene 100135486) (UniProt O70526); experiment: NVS_GPCR_gBK2: NovaScreen (NVS) G Protein-Coupled Receptor Assay for guinea pig Bradykinin Receptor B2 (BK2) (AID 2283292)
Outline: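 Radioligand displacement on guinea pig ileum membranes for 1 h, read by filter-based scintillation counting; loss of signal relative to DMSO. Compounds were screened in duplicate at 25 uM, and those passing the threshold were retested in concentration-response up to 50 uM.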

[17] = biological target: rat Adrenergic, Alpha 1A Receptor (Adra1A), Adra1a (gene 29412) (UniProt P43140); experiment: NVS_GPCR_rAdra1A: NovaScreen (NVS) G Protein-Coupled Receptor Assay for rat Adrenergic, Alpha 1A Receptor (Adra1A) (AID 2283296)
Outline: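 Rat cortical membranes pretreated with chlorethyl clonidine; competitive radioligand displacement, 1 h. Filter-based scintillation counting. Primary screen in duplicate at 25 uM, actives followed in concentration series.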

[18] = biological target: rat Adrenergic Receptor, Beta (Adrb), Non-selective Binding, Adrb1 (gene 24925) (UniProt P18090); experiment: NVS_GPCR_rAdrb_NonSelective: NovaScreen (NVS) G Protein-Coupled Receptor Assay for rat Adrenergic Receptor, Beta (Adrb), Non-selective Binding (AID 2283298)
Outline: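 Non-selective beta-adrenergic radioligand binding in rat cortical membranes, 1 h incubation, filter-based scintillation read-out. Primary screen 25 uM in duplicate; hits retested in concentration-response up to 50 uM, DMSO baseline.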

[19] = biological target: Metabotropic glutamate receptor 1 (Rattus norvegicus) (UniProt P23385); experiment: NVS_GPCR_rmMGluR1: NovaScreen (NVS) G Protein-Coupled Receptor Assay for rat Glutamate Metabotropic Receptor 1 (MGluR1) (AID 2283305)
Outline: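 Rat cerebellum membrane preparation, radioligand displacement binding read by filter-based scintillation counting 1 hour after dosing. Initial duplicate single-point screen at 25 uM, then concentration-response up to 50 uM; loss of signal versus DMSO baseline scored.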

Measured: AC50

Sequence of rat Adrenergic, Alpha 1, Non-selective Receptor (Adra1), Adra1a (gene 29412) (P43140 whole entry, looked up): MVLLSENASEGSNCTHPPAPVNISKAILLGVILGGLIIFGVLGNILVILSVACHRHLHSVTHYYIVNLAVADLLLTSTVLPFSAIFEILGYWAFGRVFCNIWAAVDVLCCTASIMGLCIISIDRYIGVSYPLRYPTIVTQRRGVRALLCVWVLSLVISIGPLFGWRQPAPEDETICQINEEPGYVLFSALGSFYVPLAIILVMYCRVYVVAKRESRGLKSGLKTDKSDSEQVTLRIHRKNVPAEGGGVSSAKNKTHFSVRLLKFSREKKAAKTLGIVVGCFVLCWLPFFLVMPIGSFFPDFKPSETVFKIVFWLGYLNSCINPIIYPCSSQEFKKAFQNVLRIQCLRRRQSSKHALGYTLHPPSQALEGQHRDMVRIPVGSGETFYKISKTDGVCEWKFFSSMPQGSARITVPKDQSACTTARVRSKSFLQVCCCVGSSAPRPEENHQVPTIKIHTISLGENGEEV
Sequence of Adra2b (gene 24174) (P19328 whole entry, looked up): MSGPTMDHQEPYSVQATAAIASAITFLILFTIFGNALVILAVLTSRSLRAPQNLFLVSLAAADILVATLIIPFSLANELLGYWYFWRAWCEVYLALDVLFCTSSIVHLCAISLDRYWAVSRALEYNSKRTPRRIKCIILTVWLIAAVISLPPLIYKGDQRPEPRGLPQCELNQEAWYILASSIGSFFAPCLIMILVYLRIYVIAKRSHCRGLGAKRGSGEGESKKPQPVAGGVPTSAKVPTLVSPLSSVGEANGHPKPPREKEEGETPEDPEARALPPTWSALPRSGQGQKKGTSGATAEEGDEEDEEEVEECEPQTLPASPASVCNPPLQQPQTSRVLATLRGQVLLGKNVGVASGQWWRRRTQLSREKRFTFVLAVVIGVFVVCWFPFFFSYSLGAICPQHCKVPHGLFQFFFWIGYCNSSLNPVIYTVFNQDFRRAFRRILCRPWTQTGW
Sequence of mouse Cholecystokinin, CCK1 Receptor (CCKA), Cckar (gene 12425) (O08786 whole entry, looked up): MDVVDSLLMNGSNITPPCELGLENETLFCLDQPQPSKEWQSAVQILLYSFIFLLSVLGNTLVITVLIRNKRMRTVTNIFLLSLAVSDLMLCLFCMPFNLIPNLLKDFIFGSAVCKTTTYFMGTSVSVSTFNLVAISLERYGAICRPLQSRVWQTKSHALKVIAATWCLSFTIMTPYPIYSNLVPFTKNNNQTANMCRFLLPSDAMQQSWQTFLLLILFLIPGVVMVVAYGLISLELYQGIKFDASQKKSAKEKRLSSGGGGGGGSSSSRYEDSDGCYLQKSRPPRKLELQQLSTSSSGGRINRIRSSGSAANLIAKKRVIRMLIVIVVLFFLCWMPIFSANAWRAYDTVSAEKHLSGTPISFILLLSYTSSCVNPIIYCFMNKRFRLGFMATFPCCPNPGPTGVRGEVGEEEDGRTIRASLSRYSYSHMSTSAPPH
Sequence of human Opioid Receptor Mu (Opiate Mu), OPRM1 (gene 4988) (P35372 whole entry, looked up): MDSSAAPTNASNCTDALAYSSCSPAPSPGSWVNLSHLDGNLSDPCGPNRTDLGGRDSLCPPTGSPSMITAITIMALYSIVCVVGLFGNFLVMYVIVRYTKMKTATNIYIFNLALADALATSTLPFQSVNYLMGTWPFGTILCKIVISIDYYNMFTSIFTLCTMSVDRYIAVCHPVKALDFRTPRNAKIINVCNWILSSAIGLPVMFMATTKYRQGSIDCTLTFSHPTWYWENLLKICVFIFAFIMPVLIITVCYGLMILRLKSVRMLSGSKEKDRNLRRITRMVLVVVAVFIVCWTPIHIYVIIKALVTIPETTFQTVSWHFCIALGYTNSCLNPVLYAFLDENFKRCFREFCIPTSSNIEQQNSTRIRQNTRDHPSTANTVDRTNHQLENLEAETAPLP
Sequence of rat Serotonin, 5-Hydroxytryptamine Receptor (5HT), Non-Selective Binding, Htr1a (gene 24473) (P19327 whole entry, looked up): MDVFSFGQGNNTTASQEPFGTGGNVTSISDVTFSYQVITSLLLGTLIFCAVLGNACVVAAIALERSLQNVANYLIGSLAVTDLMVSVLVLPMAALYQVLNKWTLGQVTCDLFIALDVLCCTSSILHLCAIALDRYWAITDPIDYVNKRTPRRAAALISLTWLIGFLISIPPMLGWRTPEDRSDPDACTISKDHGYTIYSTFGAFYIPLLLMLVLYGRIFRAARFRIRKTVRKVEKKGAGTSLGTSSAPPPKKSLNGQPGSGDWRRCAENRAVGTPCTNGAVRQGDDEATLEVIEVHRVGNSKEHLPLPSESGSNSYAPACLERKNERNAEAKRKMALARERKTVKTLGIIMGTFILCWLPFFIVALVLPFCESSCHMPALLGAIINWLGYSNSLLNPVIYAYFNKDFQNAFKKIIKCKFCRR
Sequence of human Thromboxane A2 Receptor (TXA2), TBXA2R (gene 6915) (P21731 whole entry, looked up): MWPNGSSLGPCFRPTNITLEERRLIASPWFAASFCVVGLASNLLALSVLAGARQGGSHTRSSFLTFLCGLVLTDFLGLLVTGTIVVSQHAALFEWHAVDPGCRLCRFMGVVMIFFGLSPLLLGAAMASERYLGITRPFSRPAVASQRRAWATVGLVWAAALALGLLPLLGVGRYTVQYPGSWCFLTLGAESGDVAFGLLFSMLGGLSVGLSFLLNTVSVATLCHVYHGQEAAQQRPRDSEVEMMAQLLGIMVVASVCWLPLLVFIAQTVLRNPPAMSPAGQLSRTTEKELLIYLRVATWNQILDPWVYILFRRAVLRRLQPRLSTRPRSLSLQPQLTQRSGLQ
Sequence of guinea pig Serotonin, 5-Hydroxytryptamine Receptor 4 (5HT4), HTR4 (gene 100135548) (O70528 whole entry, looked up): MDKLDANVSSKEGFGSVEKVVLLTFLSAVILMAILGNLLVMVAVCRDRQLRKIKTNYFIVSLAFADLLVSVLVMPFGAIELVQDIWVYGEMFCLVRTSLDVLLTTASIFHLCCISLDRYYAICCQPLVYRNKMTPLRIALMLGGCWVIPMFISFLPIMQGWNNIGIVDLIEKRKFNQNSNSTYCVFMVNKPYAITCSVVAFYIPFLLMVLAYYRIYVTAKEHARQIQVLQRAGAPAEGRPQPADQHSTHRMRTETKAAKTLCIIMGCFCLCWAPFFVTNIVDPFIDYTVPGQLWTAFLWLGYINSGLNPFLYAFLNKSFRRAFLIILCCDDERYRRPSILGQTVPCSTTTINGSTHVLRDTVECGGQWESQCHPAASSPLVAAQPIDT
Sequence of human Orphanin, Opioid Related Nociceptin Receptor 1 (ORL1), OPRL1 (gene 4987) (P41146 whole entry, looked up): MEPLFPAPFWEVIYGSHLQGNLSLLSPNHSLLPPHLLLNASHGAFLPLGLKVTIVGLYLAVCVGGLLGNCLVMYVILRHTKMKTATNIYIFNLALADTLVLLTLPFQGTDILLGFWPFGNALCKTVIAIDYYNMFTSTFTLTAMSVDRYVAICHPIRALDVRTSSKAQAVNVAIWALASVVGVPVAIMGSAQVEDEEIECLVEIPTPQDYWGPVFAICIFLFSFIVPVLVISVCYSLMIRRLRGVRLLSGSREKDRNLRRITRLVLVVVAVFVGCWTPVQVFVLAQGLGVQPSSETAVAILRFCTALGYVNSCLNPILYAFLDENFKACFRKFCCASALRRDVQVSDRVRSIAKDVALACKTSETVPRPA
Sequence of rat Adrenergic, Alpha 1A Receptor (Adra1A), Adra1a (gene 29412) (P43140 whole entry, looked up): as the sequence (P43140 whole entry, looked up) above
Sequence of guinea pig Bradykinin Receptor B2 (BK2), BDKRB2 (gene 100135486) (O70526 whole entry, looked up): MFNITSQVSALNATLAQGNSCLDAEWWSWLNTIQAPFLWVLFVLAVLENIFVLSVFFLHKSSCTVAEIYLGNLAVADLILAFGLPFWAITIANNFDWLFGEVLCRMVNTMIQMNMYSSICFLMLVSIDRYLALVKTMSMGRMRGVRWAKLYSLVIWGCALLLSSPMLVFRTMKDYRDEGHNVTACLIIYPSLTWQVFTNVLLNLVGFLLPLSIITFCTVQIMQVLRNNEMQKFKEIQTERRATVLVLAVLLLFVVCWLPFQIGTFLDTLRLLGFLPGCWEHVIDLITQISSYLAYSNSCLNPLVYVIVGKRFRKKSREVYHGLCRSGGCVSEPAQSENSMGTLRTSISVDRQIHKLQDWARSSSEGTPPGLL
Sequence of mouse Cholecystokinin, CCK2 Receptor (CCKB), Cckbr (gene 12426) (P56481 whole entry, looked up): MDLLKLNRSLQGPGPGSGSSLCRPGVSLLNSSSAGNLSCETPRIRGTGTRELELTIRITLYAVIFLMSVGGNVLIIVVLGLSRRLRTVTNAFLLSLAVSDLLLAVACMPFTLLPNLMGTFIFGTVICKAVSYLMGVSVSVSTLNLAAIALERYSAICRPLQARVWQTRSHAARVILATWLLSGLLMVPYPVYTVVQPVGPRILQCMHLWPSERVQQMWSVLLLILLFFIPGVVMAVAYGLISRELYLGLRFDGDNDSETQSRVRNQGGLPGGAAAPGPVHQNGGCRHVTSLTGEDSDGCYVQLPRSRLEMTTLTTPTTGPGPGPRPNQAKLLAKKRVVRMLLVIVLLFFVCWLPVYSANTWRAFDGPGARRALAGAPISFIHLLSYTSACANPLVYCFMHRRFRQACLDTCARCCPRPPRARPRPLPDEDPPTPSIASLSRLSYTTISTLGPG

CC/C(=C(/CC)c1ccc(O)cc1)c1ccc(O)cc1
inactive: [5] | [10]
active: [1] 15.3 µM | [2] 11.4 µM | [3] 12.5 µM | [4] 22.1 µM | [6] 5.64 µM and 4.96 µM and 10.7 µM | [7] 37.9 µM | [8] 39.4 µM | [9] 36.3 µM

CO[C@H]1/C=C/O[C@@]2(C)Oc3c(C)c(O)c4c(O)c(c(/C=N/N5CCN(C)CC5)c(O)c4c3C2=O)NC(=O)/C(C)=C\C=C\[C@H](C)[C@H](O)[C@@H](C)[C@@H](O)[C@@H](C)[C@H](OC(C)=O)[C@@H]1C
inactive: [1]

Cc1occc1C(=O)Nc1ccc(C(=O)N2CCC(F)(F)/C(=C\C(=O)N3CCC(N4CCCCC4)CC3)c3ccccc32)cc1
active: [11] 0.00237 µM | [5] 6.08 µM | [8] 0.579 µM | [13] 3.24 µM | [14] 4.22 µM | Adra2b (gene 24174) 1.25 µM
inactive: [4] | [12]

O=C1O[C@H]([C@@H](O)CO)C(O)=C1O
active: [1] 8.76 µM

CC1=CC(=O)/C(=C(/C)O)C(=O)O1
inactive: [15]

CC(C)(C)c1csc(-c2cc3cc(OCc4ccccc4CC(=O)O)ccc3o2)n1
inactive: [3]

CCN(Cc1cccc(S(=O)(=O)O)c1)c1ccc(C(=C2C=CC(=[N+](CC)Cc3cccc(S(=O)(=O)O)c3)C=C2)c2ccccc2S(=O)(=O)[O-])cc1
active: [1] 8.17 µM

CN(C)C(=O)C1(N2CCCCC2)CCN(CC[C@@]2(c3ccc(Cl)c(Cl)c3)CN(C(=O)c3ccccc3)CCO2)CC1
active: [2] 4.88 µM | [3] 3.99 µM | [4] 1.18 µM | [6] 1.41 µM | [16] 14 µM | [8] 23.6 µM | [12] 1.71 µM | [17] 10.1 µM | [13] 5.65 µM | [18] 6.63 µM | [19] 15.5 µM | Adra2b (gene 24174) 8.86 µM
inactive: [15]

CN(C)c1ccc(C(=C2C=CC(=[N+](C)C)C=C2)c2ccc(N(C)C)cc2)cc1
active: [2] 21.8 µM | [3] 10.8 µM | [4] 18.5 µM | [5] 4.81 µM | [6] 2.5 µM | [16] 12.3 µM | [7] 10.3 µM | [8] 7.22 µM | [12] 25 µM | [17] 20.9 µM | [18] 17.3 µM | [9] 1.15 µM | [14] 23 µM | Adra2b (gene 24174) 9.73 µM

— PubChem BioAssay (EPA / NIEHS)
